In PubChem BioAssay (EPA / NIEHS):
Records with an inconclusive call do not appear. Calls of active or inactive are those of the source. Rule for the calls, unless noted: active = hit-call score of the fitted dose curve at least 0.9, where 1 is the maximum; inconclusive = response in the unintended direction; inactive = score below 0.9.

Columns and labels:
[1] = ATG_TAL_CIS: Attagene CIS-FACTORIAL HepG2 Assay for human TAL Basal Promoter (AID 2282966; active = hit-call score of the fitted dose curve at least 0.9, where 1 is the maximum; inactive = score below 0.9;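 note: background control endpoint measuring basal TAL promoter reporter mRNA not a specific factor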); settings: HepG2 Attagene cis-factorial TAL promoter reporter; actives raise or lower the signal
How it was run: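 In this cell-based multiplex, HepG2 liver cells bearing cis-promoter reporter constructs are dosed for 24 hours. Total RNA is reverse-transcribed and amplified, labelled fragments are sized by capillary electrophoresis, and signal changes are fitted bidirectionally versus DMSO.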

[2] = ATG_TGFb_CIS: Attagene CIS-FACTORIAL HepG2 Assay for human Transforming Growth Factor (TGF) (AID 2282967; active = hit-call score of the fitted dose curve at least 0.9, where 1 is the maximum; inactive = score below 0.9); settings: HepG2 Attagene CIS TGFb reporter, mRNA transcription; actives raise or lower the signal
How it was run: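 Multiplexed cis-reporter HepG2 system, 24 h treatment; mRNA induction read by fluorescence after RT-PCR and CE; DMSO negative control, bidirectional curve fitting.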

[3] = ATG_M_19_TRANS: Attagene TRANS-FACTORIAL HepG2 Assay for M19 Transcription Factor (Internal Marker) (AID 2282974); settings: HepG2 Attagene TRANS-FACTORIAL M19 internal marker reporter
How it was run: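 Transfected HepG2 (GAL4-UAS MRTUs), 24 h compound, TriZol RNA, DNase-treated RT, reporter PCR, FAM label, HpaI digest, CE fluorescence; gain vs DMSO.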

[4] = ATG_GAL4_TRANS: Attagene TRANS-FACTORIAL HepG2 Assay for GAL4 (Internal Marker) (AID 2282976); settings: HepG2 Attagene TRANS GAL4 internal marker reporter
How it was run: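 RT-PCR/capillary electrophoresis readout of reporter mRNA. HepG2, transient MRTU transfection (GAL4-UAS reporters), 24 h compound exposure. Background-control endpoint, positive direction vs DMSO baseline.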

[5] = biological target: Glucocorticoid receptor (Homo sapiens) (UniProt P04150); test: ATG_GR_TRANS: Attagene TRANS-FACTORIAL HepG2 Assay for human Glucocorticoid Receptor (GR) (AID 2282978); settings: HepG2 Attagene TRANS GR reporter, mRNA transcription;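 note: activators score as hits since higher reporter transcript over DMSO is fitted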
Glucocorticoid receptor (Homo sapiens), sequence (P04150 whole entry, looked up): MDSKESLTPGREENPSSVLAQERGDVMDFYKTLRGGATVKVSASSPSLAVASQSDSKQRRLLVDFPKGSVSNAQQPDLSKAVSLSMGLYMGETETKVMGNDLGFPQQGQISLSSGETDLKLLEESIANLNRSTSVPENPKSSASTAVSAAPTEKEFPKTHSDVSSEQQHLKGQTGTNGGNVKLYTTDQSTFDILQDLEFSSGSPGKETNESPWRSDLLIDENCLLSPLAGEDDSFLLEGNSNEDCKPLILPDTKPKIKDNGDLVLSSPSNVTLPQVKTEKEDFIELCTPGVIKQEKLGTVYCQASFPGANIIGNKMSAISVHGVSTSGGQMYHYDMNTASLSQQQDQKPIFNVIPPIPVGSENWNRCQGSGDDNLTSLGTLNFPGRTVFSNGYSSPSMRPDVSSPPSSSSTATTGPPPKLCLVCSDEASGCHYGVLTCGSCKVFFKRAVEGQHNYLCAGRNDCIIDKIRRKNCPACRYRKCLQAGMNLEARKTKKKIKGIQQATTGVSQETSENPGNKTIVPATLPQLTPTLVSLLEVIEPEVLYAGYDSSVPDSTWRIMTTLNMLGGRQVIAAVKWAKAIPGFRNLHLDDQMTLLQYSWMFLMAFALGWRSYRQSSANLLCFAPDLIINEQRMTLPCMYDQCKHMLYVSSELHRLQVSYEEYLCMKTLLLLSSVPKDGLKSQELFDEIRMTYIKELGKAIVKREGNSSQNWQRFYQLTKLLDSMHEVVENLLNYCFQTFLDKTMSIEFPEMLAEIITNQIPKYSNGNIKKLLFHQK
How it was run: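 After 24 h incubation with test chemical, transfected HepG2 cells were lysed for RNA; reporter cDNA was amplified, FAM-labelled, HpaI-digested and sized on a capillary analyser. Signal gain relative to DMSO was scored.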

[6] = biological target: Bile acid receptor (Homo sapiens) (UniProt Q96RI1); test: ATG_FXR_TRANS: Attagene TRANS-FACTORIAL HepG2 Assay for Farnesoid X Receptor (FXR) (AID 2282979); settings: HepG2 Attagene TRANS FXR-GAL4 reporter transcription;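 note: hits raise reporter mRNA above DMSO so AC50 marks FXR activation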
Bile acid receptor (Homo sapiens), sequence (Q96RI1 whole entry, looked up, the tested form may be a part): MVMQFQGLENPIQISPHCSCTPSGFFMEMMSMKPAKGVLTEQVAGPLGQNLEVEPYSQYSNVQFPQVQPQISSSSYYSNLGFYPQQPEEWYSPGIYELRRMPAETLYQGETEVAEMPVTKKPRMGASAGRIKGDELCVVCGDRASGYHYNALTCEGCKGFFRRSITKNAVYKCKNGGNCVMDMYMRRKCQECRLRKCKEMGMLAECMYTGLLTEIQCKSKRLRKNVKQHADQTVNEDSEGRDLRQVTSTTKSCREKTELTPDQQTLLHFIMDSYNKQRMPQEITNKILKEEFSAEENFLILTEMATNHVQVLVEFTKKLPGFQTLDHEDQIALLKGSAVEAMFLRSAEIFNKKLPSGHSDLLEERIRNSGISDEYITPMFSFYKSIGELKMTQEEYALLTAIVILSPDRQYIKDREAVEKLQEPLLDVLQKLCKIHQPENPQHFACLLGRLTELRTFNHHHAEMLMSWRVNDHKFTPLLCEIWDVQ
How it was run: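 Read-out: fluorescent reporter transcripts quantified by capillary electrophoresis after RT-PCR of total RNA. Source cells were HepG2 transiently carrying chimeric NR-GAL4 plus GAL4-UAS reporter units, dosed 24 h. Activity fitted upward relative to DMSO baseline.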

[7] = biological target: Hepatocyte nuclear factor 4-alpha (Homo sapiens) (UniProt P41235); test: ATG_HNF4a_TRANS: Attagene TRANS-FACTORIAL HepG2 Assay for human Hepatocyte Nuclear Factor 4 alpha (HNF4a) (AID 2282982); settings: HepG2 HNF4a transactivation reporter, mRNA readout
Hepatocyte nuclear factor 4-alpha (Homo sapiens), sequence (P41235 whole entry, looked up, the tested form may be a part): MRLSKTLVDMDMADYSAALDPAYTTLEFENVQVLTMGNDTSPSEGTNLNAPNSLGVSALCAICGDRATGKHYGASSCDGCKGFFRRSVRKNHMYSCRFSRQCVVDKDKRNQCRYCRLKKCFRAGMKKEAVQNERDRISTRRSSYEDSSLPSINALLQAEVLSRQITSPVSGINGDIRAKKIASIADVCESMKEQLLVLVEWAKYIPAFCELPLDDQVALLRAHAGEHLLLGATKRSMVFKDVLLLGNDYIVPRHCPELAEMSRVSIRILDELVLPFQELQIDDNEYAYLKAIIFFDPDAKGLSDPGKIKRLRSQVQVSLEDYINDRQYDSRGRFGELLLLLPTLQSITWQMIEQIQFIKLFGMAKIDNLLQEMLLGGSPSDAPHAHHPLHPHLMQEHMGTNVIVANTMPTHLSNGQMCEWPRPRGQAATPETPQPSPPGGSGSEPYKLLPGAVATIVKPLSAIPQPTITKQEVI
How it was run: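 Readout is fluorescent reporter-transcript fragments resolved by capillary electrophoresis after RT-PCR from HepG2 cells dosed for 24 h. Cells carried transfected GAL4-UAS reporter constructs measuring exogenous NR-GAL4 chimera activity; DMSO served as baseline.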

[8] = ATG_M_06_TRANS: Attagene TRANS-FACTORIAL HepG2 Assay for M06 Transcription Factor (Internal Marker) (AID 2282983); settings: HepG2 Attagene TRANS M06 internal marker reporter
How it was run: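 After a 24 h chemical treatment of transfected HepG2, RNA underwent DNase I treatment, reverse transcription and reporter-specific PCR; labelled, HpaI-digested products were sized by capillary electrophoresis. Signal increase relative to DMSO defined activity.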

[9] = biological target: Transcriptional activator Myb (Homo sapiens) (UniProt P10242); test: ATG_Myb_CIS: Attagene CIS-FACTORIAL HepG2 Assay for human Myeloblastosis (Myb) Proto-Oncogene Transcription Factor (AID 2282986; active = hit-call score of the fitted dose curve at least 0.9, where 1 is the maximum; inactive = score below 0.9); settings: HepG2 Attagene CIS-FACTORIAL Myb reporter transcription; actives raise or lower the signal
Transcriptional activator Myb (Homo sapiens), sequence (P10242 whole entry, looked up): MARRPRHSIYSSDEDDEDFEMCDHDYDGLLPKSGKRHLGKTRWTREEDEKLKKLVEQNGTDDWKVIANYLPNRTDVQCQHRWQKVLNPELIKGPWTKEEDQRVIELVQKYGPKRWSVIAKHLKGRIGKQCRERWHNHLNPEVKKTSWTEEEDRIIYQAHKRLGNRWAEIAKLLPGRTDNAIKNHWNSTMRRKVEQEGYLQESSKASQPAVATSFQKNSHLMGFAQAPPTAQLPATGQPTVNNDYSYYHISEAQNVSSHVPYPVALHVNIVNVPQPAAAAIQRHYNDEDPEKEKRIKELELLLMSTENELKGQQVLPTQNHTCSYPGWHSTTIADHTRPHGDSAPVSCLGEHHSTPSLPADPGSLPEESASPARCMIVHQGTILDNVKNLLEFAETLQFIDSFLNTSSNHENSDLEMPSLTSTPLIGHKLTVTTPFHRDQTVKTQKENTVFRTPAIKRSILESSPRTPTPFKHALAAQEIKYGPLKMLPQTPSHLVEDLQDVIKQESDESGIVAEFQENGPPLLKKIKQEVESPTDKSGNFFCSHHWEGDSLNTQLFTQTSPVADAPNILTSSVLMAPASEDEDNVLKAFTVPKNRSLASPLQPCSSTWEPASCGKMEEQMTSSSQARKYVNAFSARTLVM
How it was run: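 After 24 h of compound dosing, total RNA from transfected HepG2 cells is reverse-transcribed and the reporter sequences amplified, labeled and separated by capillary electrophoresis. Values come from bidirectional fitting against DMSO.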

[10] = biological target: Nuclear respiratory factor 1 (Homo sapiens) (UniProt Q16656); test: ATG_NRF1_CIS: Attagene CIS-FACTORIAL HepG2 Assay for human Nuclear Respiratory Factor 1 (NRF1) Orphan Gene (AID 2282987; active = hit-call score of the fitted dose curve at least 0.9, where 1 is the maximum; inactive = score below 0.9); settings: HepG2 NRF1 cis-element reporter, Attagene multiplex; actives raise or lower the signal
Nuclear respiratory factor 1 (Homo sapiens), sequence (Q16656 whole entry, looked up): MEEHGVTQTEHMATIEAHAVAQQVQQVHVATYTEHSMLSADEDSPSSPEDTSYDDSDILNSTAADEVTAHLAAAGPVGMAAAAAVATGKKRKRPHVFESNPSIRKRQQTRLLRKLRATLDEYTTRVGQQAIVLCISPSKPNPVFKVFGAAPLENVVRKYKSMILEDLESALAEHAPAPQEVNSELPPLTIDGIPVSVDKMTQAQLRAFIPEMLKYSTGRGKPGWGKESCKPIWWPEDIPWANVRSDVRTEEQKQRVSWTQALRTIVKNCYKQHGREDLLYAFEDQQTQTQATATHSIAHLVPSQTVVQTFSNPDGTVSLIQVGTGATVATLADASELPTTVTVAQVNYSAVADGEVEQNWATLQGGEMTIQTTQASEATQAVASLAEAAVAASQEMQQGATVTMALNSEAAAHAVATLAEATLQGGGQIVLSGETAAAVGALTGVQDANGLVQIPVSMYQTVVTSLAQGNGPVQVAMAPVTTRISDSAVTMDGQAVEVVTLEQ
How it was run: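 Measured: fluorescent reporter-specific RT-PCR products from transfected HepG2 cells, separated by capillary electrophoresis. Exposure lasted 24 h. Analysis used bidirectional curve fitting with DMSO as negative control.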

[11] = biological target: Oxysterols receptor LXR-beta (Homo sapiens) (UniProt P55055); test: ATG_LXRb_TRANS: Attagene TRANS-FACTORIAL HepG2 Assay for human Liver X Receptor beta (LXRb) (AID 2282981); settings: HepG2 Attagene TRANS GAL4-LXRb reporter, mRNA
Oxysterols receptor LXR-beta (Homo sapiens), sequence (P55055 whole entry, looked up, the tested form may be a part): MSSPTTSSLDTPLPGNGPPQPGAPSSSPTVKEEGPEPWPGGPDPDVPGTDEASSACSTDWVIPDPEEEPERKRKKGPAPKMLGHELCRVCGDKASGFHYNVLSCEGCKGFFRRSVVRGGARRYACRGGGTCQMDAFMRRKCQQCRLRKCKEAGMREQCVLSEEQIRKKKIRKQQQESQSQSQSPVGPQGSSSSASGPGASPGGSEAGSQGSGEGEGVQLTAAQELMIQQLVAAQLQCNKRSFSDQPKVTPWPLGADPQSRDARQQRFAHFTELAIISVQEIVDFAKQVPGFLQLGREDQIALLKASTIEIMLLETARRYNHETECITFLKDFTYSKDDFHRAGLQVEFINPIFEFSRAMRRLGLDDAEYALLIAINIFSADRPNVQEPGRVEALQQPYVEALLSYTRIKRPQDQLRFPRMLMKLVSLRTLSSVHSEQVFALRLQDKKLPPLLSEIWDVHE
How it was run: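 Transient transfection HepG2 (multiplexed RTUs, GAL4-UAS); NR-Gal4 chimera; 24 h exposure; RNA → RT-PCR → 6-FAM primer extension → HpaI → CE; increase vs DMSO.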

[12] = biological target: X-box-binding protein 1 (Homo sapiens) (UniProt P17861); test: ATG_Xbp1_CIS: Attagene CIS-FACTORIAL HepG2 Assay for human X-box Binding Protein 1 (XBP1) (AID 2282972; active = hit-call score of the fitted dose curve at least 0.9, where 1 is the maximum; inactive = score below 0.9); settings: HepG2 XBP1 cis-element reporter, Attagene multiplex; actives raise or lower the signal
X-box-binding protein 1 (Homo sapiens), sequence (P17861 whole entry, looked up, the tested form may be a part): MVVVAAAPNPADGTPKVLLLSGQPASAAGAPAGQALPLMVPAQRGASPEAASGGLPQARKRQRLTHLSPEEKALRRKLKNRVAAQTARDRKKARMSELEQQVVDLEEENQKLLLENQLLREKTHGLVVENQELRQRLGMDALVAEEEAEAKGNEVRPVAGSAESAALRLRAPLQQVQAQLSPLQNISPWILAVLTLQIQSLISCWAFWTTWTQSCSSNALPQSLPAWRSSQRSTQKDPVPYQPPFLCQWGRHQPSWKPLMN
How it was run: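 Fluorescence-labelled cDNA fragments from reporter transcripts, separated by capillary electrophoresis, give the signal. Source: HepG2 cells transfected with promoter-driven reporter units, harvested 24 h post-dose. DMSO served as reference for bidirectional curve fitting.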

[13] = biological target: Oxysterols receptor LXR-alpha (Homo sapiens) (UniProt Q13133); test: ATG_LXRa_TRANS: Attagene TRANS-FACTORIAL HepG2 Assay for human Liver X Receptor alpha (LXRa) (AID 2282980); settings: HepG2 Attagene TRANS reporter, LXRa transactivation
Oxysterols receptor LXR-alpha (Homo sapiens), sequence (Q13133 whole entry, looked up, the tested form may be a part): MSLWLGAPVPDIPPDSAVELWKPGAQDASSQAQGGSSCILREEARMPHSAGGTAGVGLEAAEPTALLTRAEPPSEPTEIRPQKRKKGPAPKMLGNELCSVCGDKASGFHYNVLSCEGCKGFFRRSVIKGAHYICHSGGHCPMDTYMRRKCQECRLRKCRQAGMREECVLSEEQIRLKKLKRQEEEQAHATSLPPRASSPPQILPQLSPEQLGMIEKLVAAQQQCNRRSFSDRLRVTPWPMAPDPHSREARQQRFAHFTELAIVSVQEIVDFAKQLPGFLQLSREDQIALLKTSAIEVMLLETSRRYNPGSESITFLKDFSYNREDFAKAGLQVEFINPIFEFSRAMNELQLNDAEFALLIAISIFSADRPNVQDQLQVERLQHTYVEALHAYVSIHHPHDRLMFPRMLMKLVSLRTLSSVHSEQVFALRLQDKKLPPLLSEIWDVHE
How it was run: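 Read-out: reporter transcript levels by RT-PCR plus capillary electrophoresis, fluorescence intensity. Transiently transfected HepG2, exogenous NR-GAL4 chimera, GAL4-UAS reporters; 24 h compound exposure. Activity = increase over DMSO negative control.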

[14] = biological target: Nuclear receptor subfamily 4 group A member 2 (Homo sapiens) (UniProt P43354); test: ATG_NURR1_TRANS: Attagene TRANS-FACTORIAL HepG2 Assay for human Nuclear Receptor Related Protein 1 (NURR1) (AID 2282985); settings: HepG2 Attagene TRANS reporter, mRNA readout
Nuclear receptor subfamily 4 group A member 2 (Homo sapiens), sequence (P43354 whole entry, looked up, the tested form may be a part): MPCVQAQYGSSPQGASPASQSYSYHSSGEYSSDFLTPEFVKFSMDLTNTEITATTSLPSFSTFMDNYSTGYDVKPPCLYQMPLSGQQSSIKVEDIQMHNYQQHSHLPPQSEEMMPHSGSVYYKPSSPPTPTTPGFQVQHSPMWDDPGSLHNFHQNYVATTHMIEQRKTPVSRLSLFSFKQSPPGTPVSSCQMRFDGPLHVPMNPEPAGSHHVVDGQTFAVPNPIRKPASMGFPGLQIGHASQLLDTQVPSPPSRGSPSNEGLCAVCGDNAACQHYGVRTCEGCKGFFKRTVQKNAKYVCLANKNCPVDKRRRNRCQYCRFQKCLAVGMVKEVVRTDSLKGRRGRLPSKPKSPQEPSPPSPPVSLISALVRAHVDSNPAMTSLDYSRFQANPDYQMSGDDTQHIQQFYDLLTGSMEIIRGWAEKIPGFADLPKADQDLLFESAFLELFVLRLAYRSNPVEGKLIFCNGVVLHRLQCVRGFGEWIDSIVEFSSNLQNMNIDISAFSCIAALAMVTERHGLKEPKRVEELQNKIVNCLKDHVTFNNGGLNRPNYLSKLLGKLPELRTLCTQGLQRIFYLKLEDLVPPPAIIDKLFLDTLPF
How it was run: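 Transient transfection of HepG2, human liver cells, with multiple GAL4-UAS reporter transcription units. Cells dosed 24 h, RNA isolated, reverse-transcribed, PCR-amplified, FAM-labelled, HpaI-digested, sized by capillary electrophoresis. DMSO served as negative control.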

[15] = ATG_M_32_TRANS: Attagene TRANS-FACTORIAL HepG2 Assay for M32 Transcription Factor (Internal Marker) (AID 2282984); settings: HepG2 Attagene TRANS M32 internal marker reporter;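 note: transcript level of a background control reporter unit measured by RT-PCR and capillary electrophoresis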
How it was run: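 Measures reporter mRNA induction in human HepG2 liver cells after 24 h chemical treatment. Transcripts from transiently transfected GAL4-UAS reporter units are amplified, fluorescently labelled and sized by capillary electrophoresis; gain of signal relative to DMSO.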

[16] = biological target: Nuclear receptor subfamily 1 group I member 3 (Homo sapiens) (UniProt Q14994); test: ATG_CAR_TRANS: Attagene TRANS-FACTORIAL HepG2 Assay for human Constitutive Androstane Receptor (CAR) (AID 2282969); settings: HepG2 Attagene TRANS-FACTORIAL CAR reporter;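 note: activators raise reporter mRNA above DMSO so AC50 marks induction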
Nuclear receptor subfamily 1 group I member 3 (Homo sapiens), sequence (Q14994 whole entry, looked up, the tested form may be a part): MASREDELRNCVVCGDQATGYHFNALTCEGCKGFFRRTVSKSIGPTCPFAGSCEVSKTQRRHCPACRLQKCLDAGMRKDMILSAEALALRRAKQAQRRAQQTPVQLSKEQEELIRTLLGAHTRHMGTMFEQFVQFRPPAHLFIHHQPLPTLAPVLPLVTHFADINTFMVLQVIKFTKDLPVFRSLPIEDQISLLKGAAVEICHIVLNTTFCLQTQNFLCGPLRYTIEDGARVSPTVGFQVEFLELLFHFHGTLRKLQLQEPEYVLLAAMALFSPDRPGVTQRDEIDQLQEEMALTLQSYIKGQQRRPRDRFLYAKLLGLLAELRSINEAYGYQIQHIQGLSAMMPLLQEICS
How it was run: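 Readout is reporter mRNA induction, quantified by fluorescent primer extension and capillary electrophoresis after RT-PCR. Cells were HepG2 transiently carrying chimeric NR-Gal4 constructs with GAL4-UAS reporters, treated for 24 h; activity scored upward from DMSO.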

[17] = biological target: Estrogen-related receptor gamma (Homo sapiens) (UniProt P62508); test: ATG_ERRg_TRANS: Attagene TRANS-FACTORIAL HepG2 Assay for human Estrogen-Related Receptor gamma (ERRg) (AID 2282977); settings: HepG2 Attagene TRANS reporter, ERRg transactivation;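 note: hits increase reporter signal over DMSO so potencies reflect activators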
How it was run: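 Transfect HepG2 with multiple GAL4-UAS reporter transcription units; dose chemicals 24 h; isolate RNA, reverse-transcribe with oligo(dT), PCR-amplify, label with 6-FAM, digest with HpaI; size fragments by capillary electrophoresis. DMSO serves as negative control.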

[18] = ATG_VDRE_CIS: Attagene CIS-FACTORIAL HepG2 Assay for human Vitamin D Receptor Element (VDRE) (AID 2282968; active = hit-call score of the fitted dose curve at least 0.9, where 1 is the maximum; inactive = score below 0.9); settings: HepG2 VDRE cis-reporter transcription, actives raise or lower the signal
How it was run: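 Reporter mRNA induction, quantified by capillary electrophoresis of fluorescently labelled RT-PCR products, was read 24 h after dosing HepG2 cells carrying transiently transfected cis-regulated reporter units; gain or loss relative to DMSO.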

Measured: AC50

CC[N+](C)(CC)CC
inactive: [1] | [2] | [3] | [4] | [5] | [6] | [7] | [8] | [9] | [10]

CC(=O)CC(=O)Nc1ccc(C)cc1C
inactive: [1] | [2] | [3] | [4] | [6] | [11] | [7] | [8] | [9]

C=C(C#N)C(=O)OCC
inactive: [1] | [2] | [12] | [3] | [13] | [11] | [8] | [9] | [10]

CC/C=C\CCOC(=O)CC
inactive: [1] | [2] | [12] | [3] | [6] | [14] | [9] | [10]

NC(=S)NNC(N)=S
not listed: [8] | [13] | [14] | [16] | [17] | [18]
inactive: all other assays above

CCc1ccc(O)c(OC)c1
inactive: [1] | [2] | [16] | [12] | [3] | [13] | [8] | [9] | [10]

N#Cc1cscn1
not listed: [3] | [5] | [11] | [15] | [17] | [18]
inactive: all other assays above

CCOc1ccc(NC(=O)CC(C)O)cc1 (stereo unspecified)
active: [2] 0.0975 µM
inactive: [1] | [12] | [3] | [7] | [14] | [9] | [10]

C1CCCCC1
not listed: [4] | [5] | [6] | [8] | [17] | [18]
inactive: all other assays above

Cc1ncc([N+](=O)[O-])n1CCO
not listed: [3] | [5] | [6] | [11] | [14] | [15] | [18]
inactive: all other assays above

O=C(O)c1cccnc1C(=O)O
inactive: [1] | [2] | [12] | [3] | [7] | [15] | [9] | [10]

Nc1ccccc1[N+](=O)[O-]
not listed: [4] | [7] | [13] | [16] | [17] | [18]
inactive: all other assays above

Nc1ccc2cc(S(=O)(=O)O)cc(O)c2c1N=Nc1ccccc1C(F)(F)F
not listed: [1] | [4] | [8] | [10] | [15] | [16] | [17]
inactive: all other assays above

Cc1ccc(C)o1
not listed: [1] | [5] | [7] | [8] | [11] | [15] | [16]
inactive: all other assays above

CCCC(O)C(O)CO (stereo unspecified)
inactive: [2] | [18] | [3] | [11] | [7] | [9] | [10]

C=CCN(CC=C)CC=C
inactive: [2] | [18] | [16] | [12] | [4] | [7] | [8] | [9] | [10]

Oc1ccc2cc(SSc3ccc4cc(O)ccc4c3)ccc2c1
active: [18] 27.6 µM | [12] 40.2 µM
not listed: [1] | [3] | [5] | [14] | [17]
inactive: all other assays above
